From PubChem BioAssay AID624040 (The Scripps Research Institute Molecular Screening Center, 2012)
The whole screen tested about 360,000 compounds, of which about 2,100 (0.58%) were called active. The entries come from a sample that favours actives as a whole. A number with no mark means an inactive call.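 Rule for the calls: active = inhibition above a per-plate cutoff, the mean of that plate's test compounds plus 3 SD (cut at about 27% in these data); inactive = the rest.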

biological target: Muscarinic acetylcholine receptor M5 (Homo sapiens) (UniProt P08912); experiment: human M5 muscarinic receptor antagonists, primary screen, CHO cells, Fluo-8 calcium fluorescence (AID 624040); details: CHO-hM5 cells, ACh EC80, at 3 µM, hits give high values;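 note: 0% = acetylcholine EC80 with DMSO and 100% = DMSO without agonist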
Sequence (P08912 whole entry, looked up): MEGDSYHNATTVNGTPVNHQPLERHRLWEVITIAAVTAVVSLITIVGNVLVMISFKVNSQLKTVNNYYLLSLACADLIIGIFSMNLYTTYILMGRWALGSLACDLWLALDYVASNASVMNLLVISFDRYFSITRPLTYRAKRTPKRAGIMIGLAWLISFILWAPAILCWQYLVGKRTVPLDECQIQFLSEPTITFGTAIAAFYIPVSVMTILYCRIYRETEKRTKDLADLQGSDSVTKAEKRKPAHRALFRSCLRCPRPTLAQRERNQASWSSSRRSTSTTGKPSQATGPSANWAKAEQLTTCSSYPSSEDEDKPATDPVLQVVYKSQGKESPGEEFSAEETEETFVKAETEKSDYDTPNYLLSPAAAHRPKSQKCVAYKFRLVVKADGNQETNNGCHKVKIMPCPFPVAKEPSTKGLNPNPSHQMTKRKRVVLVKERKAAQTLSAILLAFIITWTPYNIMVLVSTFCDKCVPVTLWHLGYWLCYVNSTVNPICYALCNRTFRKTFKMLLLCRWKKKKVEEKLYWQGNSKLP

Compound	inhibition
CCOc1ccc(CN(Cc2ccco2)S(=O)(=O)c2ccc(-n3cnnn3)c(OC)c2)cc1	4.28%
CCCCN(C)Cc1c(C)[nH]c2ccc(Cl)cc2c1=O	-2.11%
CC1=C(C(N)=O)C(c2sccc2C)n2nnnc2N1 (centres undefined)	-6.06%
CC(=O)Nc1ccc(S(=O)(=O)NCC(=O)OCc2cc(=O)oc3ccc4ccccc4c23)cc1	0.62%
OC(COc1ccc2ccccc2c1)Cn1cncn1 (centres undefined)	-0.83%
CC(C[N+](C)(C)C)OC(N)=O (centres undefined)	74.8% (active)
CCN1CCC(O)(/C=C/c2ccc(C)cc2)C(C(=O)/C=C/c2ccc(C)cc2)C1 (centres undefined)	5.72%
CCOC(=O)c1ccc(N/C(=N/S(=O)(=O)c2ccccc2)c2ccccc2)cc1	-3.7%
C=CCSc1nsc(NC(=O)Nc2cccc(C(C)=O)c2)n1	21.8%
Cc1cn([C@H]2C[C@H](O)[C@@H](/C=C/C(=O)NCCCc3ccccc3)O2)c(=O)[nH]c1=O	6.27%
CCN1C(=O)CS/C1=N\c1nccs1	-0.1%
CC(C)(C)NC(=O)CN(C(=O)c1ccc(Cl)nc1)c1cccc2ccccc12	0.44%
CC(=O)Nc1cccc(-c2ccnc3c2CC(C)(C(=O)NCc2ccccc2)O3)c1 (centres undefined)	-11.6%
CCN(C(=O)CSc1nnnn1-c1ccc(OC)cc1)C1CCS(=O)(=O)C1 (centres undefined)	12.8%
COc1ccccc1NC(=O)N(O)C1(C#N)CCCCC1	4.25%
CC(C)(C)[C@H]1C=C(C(=O)NCc2ccccc2)O[C@@H](OCc2ccc(CO)cc2)C1	27% (active)
O=C(c1ccccc1)C(O)(CN1CCCCC1)c1ccccc1 (centres undefined)	8.34%
CC(=O)NC(CC(=O)Nc1nccs1)c1ccccc1 (centres undefined)	-3.08%
O=C1C(Cl)=C(Oc2ccccc2)C(=O)c2ccccc21	30.4% (active)
c1ccc2c(c1)OCC(CNc1ncnc3nc[nH]c13)O2 (centres undefined)	46.2% (active)
O=C(CSc1nnc(-c2c[nH]c3ccccc23)n1-c1ccc(F)cc1)NCc1ccco1	-3.75%
CC1=C(C)CC(C(=O)NNC(=O)c2csc3c2CCC(C(C)(C)C)C3)C(C(=O)O)C1 (centres undefined)	-0.27%
CC1CC(NC(=O)/C(C#N)=C/c2ccc[nH]2)CC(C)(C)C1 (centres undefined)	1.56%

Compound	inhibition
COc1ccc(CNS(=O)(=O)c2cc(-c3cc(C)no3)ccc2C(C)C)cc1	27.2% (active)
O=C(CNCCO)NC12CC3CC(CC(C3)C1)C2	-2.76%
CCCN(CCc1ccccc1)C1CCc2c(O)cccc2C1 (centres undefined)	2.43%
CSCCC(C(=O)NC1=NCCS1)N1C(=O)c2ccccc2C1=O (centres undefined)	6.62%
COc1cccc(N(CC(=O)NCc2ccccc2)C(=O)CCC(=O)Nc2nccs2)c1	9.51%
N#Cc1c(-c2ccccc2)c(-c2ccccc2)n[nH]c1=O	31.9% (active)
COC(=O)C1=C(C)N(c2ccc(C)cc2)/C(=C/c2ccc(O)cc2)C1=O	3.87%
COc1ccccc1CNC(=O)c1ccc(Cl)c(S(=O)(=O)N2CCCC2)c1	-2.46%
Cc1ccc(C)c2[nH]c(=O)c(CCNC(=O)c3cccs3)cc12	2.31%
Cc1nc(C)c(C(=O)N(c2ccc(C)c(C)c2)C(C(=O)NCc2ccco2)c2ccccc2)s1 (centres undefined)	2.62%
COc1cc(OC)cc(C(=O)NC(=S)N2CCN(c3ccc(C(F)(F)F)cc3[N+](=O)[O-])CC2)c1	18.9%
Cc1cc(C)c(S(=O)(=O)N2CCCC2CNC(=O)c2ccc3c(c2)OCO3)c(C)c1 (centres undefined)	10.3%
CCCNC(=O)N1CCN(C(=O)NCCC)CC1	8.13%
CC(=O)N1CCCc2cc(S(=O)(=O)N3CCCC(C(=O)N4CCN(c5cccc(Cl)c5)CC4)C3)ccc21 (centres undefined)	39.3% (active)
CC(C)c1ccc2oc(=O)cc(CN3CCN(Cc4ccccc4)CC3)c2c1	27.9% (active)
COc1ccc(-n2nnc3c(=O)n(CC(=O)OCc4ccccc4)cnc32)cc1	4.49%
CCc1ccc[n+](-c2nc([O-])sc2C=O)c1	9.19%
Nc1c(C(=O)c2cccs2)sc2nsc(SCCN3CCCCC3)c12	47.4% (active)
COC(=O)c1ccc(NC(=O)c2ccccc2NS(=O)(=O)c2ccccc2)cc1	31.6% (active)
CC1CCC2(CC1)NC(=O)N(Cc1nnc(-c3cccs3)o1)C2=O (centres undefined)	8.17%
C#Cc1ccc([C@@H]2C=C(C(=O)O)O[C@H](OCCCCO)C2)cc1	13.8%
C/C(=N\NC(=O)c1cccc([N+](=O)[O-])c1)c1cccnc1	0.74%
CCCC(=O)N1CCC1(C)C(=O)Nc1ccc(-n2cncn2)cc1 (centres undefined)	-3.91%

Compound	inhibition
CC(C)c1ccc(NC(=O)CCN2C(=O)c3ccc([N+](=O)[O-])cc3C2=O)cc1	-6.62%
CN(CC#CCC(c1ccccc1)c1ccccc1)C(C)(C)C	56.4% (active)
O=C(OCc1nnc(-c2ccccc2)o1)c1ccc2c(c1)C(=O)N(CCc1ccccc1)C2=O	5.45%
COc1cccc(-c2ccc(C#N)c(SCC(=O)NCCc3ccc(Cl)cc3)n2)c1	-0.91%
CCN(CC(=O)Nc1ccccc1C(=O)NC1CC1)Cc1cccs1	-5.91%
O=S(=O)(Nc1ccccc1)c1ccc(NS(=O)(=O)c2cccs2)cc1	3.98%
O=C(Nc1ccc(Cl)cn1)c1cnn2cccnc12	-6.64%
COc1ccccc1CNC(=O)COn1nnc2ccc(S(=O)(=O)N3CCOCC3)cc21	4.42%
Cc1ccc(N2CC(C(=O)NCCS(=O)(=O)N3CCN(c4ccccc4)CC3)CC2=O)cc1 (centres undefined)	8.26%
CCS(=O)(=O)N1CCC(N2CCN(c3ccccc3)CC2)CC1	8.56%
COc1cccc(COC(=O)C2CCN(S(=O)(=O)c3ccc(Cl)cc3)CC2)c1OC	10.6%
CN1CCN(S(=O)(=O)c2cccc(C(=O)N3CCc4ccccc43)c2)CC1	5.4%
CCOCCn1[nH]c2ccccc2c1=O	3.03%
CCOc1ccc(NC(=O)CSc2nc3ccccc3c(=O)n2Cc2cccs2)cc1	8.62%
CCn1c(CNC(=O)c2cc(OC)c(OC)c(OC)c2)cc2cc(C)ccc21	48% (active)
CN(CC(=O)Nc1cccc(F)c1)C(=O)C1=COCCO1	11.4%
O=[N+]([O-])c1c(NCCO)cc(Sc2nc3ccccc3s2)c2nonc12	29.2% (active)
CC(=O)c1c(N2CCOCC2)nc(=S)n(Cc2ccccc2)c1C	10%
COc1ccc(C(CNC(=O)c2cccc(S(=O)(=O)Nc3ccc(Br)cc3)c2)N(C)C)cc1 (centres undefined)	5.55%
CCC(C)C(NC(=O)C1CCC(=O)N1C(=O)OCc1ccccc1)C(=O)NC(C(=O)N1CCCC1C(N)=O)C(C)CC (centres undefined)	5.74%
O=C(COc1ccccc1)Nc1cc2c3c(c1)CC(=O)N3CCC2	-0.99%
Cc1ccc2cc(CCNC(=O)c3ccc4c(c3)OCO4)c(=O)[nH]c2c1	-4.27%
COc1ccc(C(=O)NC2CC2)cc1OC1CCN(C/C=C/c2ccccc2)CC1	3.15%

Compound	inhibition
C#CC(CCN1CCCCC1)(OC)c1ccccc1 (centres undefined)	30.6% (active)
O=S(=O)(NCCc1ccc(Cl)cc1)c1cccs1	2.77%
CC(C)C(=O)Nc1nnc(Sc2ccc(N(C)C)cc2)s1	-0.86%
O=C(CSc1nc(-c2ccccc2)cs1)Nc1cccc([N+](=O)[O-])c1	14.8%
CCOc1ccc(N2C(=O)CC(N(CCc3ccc(OC)c(OC)c3)C(=S)Nc3ccccc3)C2=O)cc1 (centres undefined)	30.8% (active)
Cc1nnc(SCCCCSc2nnc(C)c(=O)[nH]2)[nH]c1=O	-7.67%
O=C(c1cncc(Br)c1)N1CCN(c2ccc([N+](=O)[O-])cc2)CC1	15.7%
CCCCn1nnnc1C(c1cccc(OC)c1OC)N1CCN(C/C=C/c2ccccc2)CC1 (centres undefined)	47% (active)
Cc1ccc(C(=O)N2CC(=O)Nc3ccc(F)cc3C2c2ccc(F)cc2)cc1 (centres undefined)	11.2%
O=[N+]([O-])c1ccc(N2CCN(c3ccc(F)cc3)CC2)cn1	8.5%
COc1ccc(CN2CC(C(=O)NC3CCCCC3)CC2=O)cc1 (centres undefined)	-0.55%
CCN(C(=O)CSc1nc2ccccc2n1CC)C1CCS(=O)(=O)C1 (centres undefined)	-0.58%
CC(C)CN(C(=O)Cn1c(=O)cnc2ccccc21)C1CCS(=O)(=O)C1 (centres undefined)	99.6% (active)
CCOC(=O)N1CCC(NC(=O)Cn2cc3c(n2)CCCCC3)CC1	0.05%
CCOC(=O)c1c(/N=C/C2C(=O)CC(C)(C)CC2=O)sc(C)c1C	-2.97%
CCN(CC)S(=O)(=O)c1ccc(N(C)Cc2ccc(C(F)(F)F)cc2)nc1	29% (active)
CC(NC(=O)c1ccc(Cl)cc1)C(=O)N1CCCCC1 (centres undefined)	-2.56%
O=C(CSc1nccn1-c1cccc(F)c1)NC1CCCC1	0.21%
O=C(NCc1cccnc1)c1nc(-c2cccs2)no1	5.2%
COc1ccc(C(=O)Cn2nnc(-c3ccc(N4CCOCC4)cc3)n2)cc1OC	16.5%
